Results filed as inconclusive are left out. Activity calls are given as the source filed them. Unless noted, calls come from the whole dose curve.
Legend:
[1] = target: Peroxisome proliferator-activated receptor delta (Homo sapiens) (UniProt Q03181); experiment: qHTS assay to identify small molecule agonists of the peroxisome proliferator-activated receptor delta (PPARd) signaling pathway (AID 743212)
Method in brief: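 Quantitative high-throughput agonist screen in a HEK293H beta-lactamase reporter line under UAS control. Compounds in DMSO, at 37 C. Fluorescence read after 2 h with FRET substrate at room temperature.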

[2] = qHTS assay to identify small molecule antagonists of the peroxisome proliferator-activated receptor delta (PPARd) signaling pathway - cell viability counter screen (AID 743213; active = well fitted curve in the direction sought with a large enough effect in the repeat runs; an effect the other way counts as inactive or inconclusive; note: nearly all actives have a fitted effect of over 50% in size)
Method in brief: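 PPARd-bla HEK293H cells (3000/well) got compound plus 300 nM L165041 agonist for 17 h at 37 C. Viability in the same wells came from CellTiter-Glo luminescence after 30 min at room temperature.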

[3] = target: Bile acid receptor (Homo sapiens) (UniProt Q96RI1); experiment: qHTS assay to identify small molecule antagonists of the farnesoid-X-receptor (FXR) signaling pathway (AID 743217; active = well fitted inhibition curve with a large enough effect in the signal ratio in the repeat runs, not every such curve was filed as active; the % refers to the signal ratio)
Method in brief: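 In this cell-based antagonist screen, inhibition of CDCA-driven (50 uM final) UAS-beta-lactamase expression in HEK 293T cells was measured by FRET fluorescence following 16 h compound exposure at 37 °C.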

[4] = qHTS assay to identify small molecule agonists of the farnesoid-X-receptor (FXR) signaling pathway - cell viability counter screen (AID 743218; active = well fitted curve in the direction sought with a large enough effect in the repeat runs; an effect the other way counts as inactive or inconclusive; note: nearly all actives have a fitted effect of over 45% in size)
Method in brief: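 After 16 h at 37 C with test compounds, FXR-bla HEK 293T cells were given LiveBLAzer B/G substrate for 2 h at RT and then CellTiter-Glo; luminescence was taken after 30 min.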

[5] = target: Bile acid receptor (Homo sapiens) (UniProt Q96RI1); experiment: qHTS assay to identify small molecule agonists of the farnesoid-X-receptor (FXR) signaling pathway (AID 743220; active = well fitted activation curve with a large enough effect in the signal ratio in the repeat runs, not every such curve was filed as active; the % refers to the signal ratio)
Method in brief: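 Beta-lactamase reporter under UAS control in GeneBLAzer FXR HEK 293T cells (5000/well) measured with LiveBLAzer FRET substrate after 2 h at room temperature. Compound exposure lasted 16 h at 37C.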

[6] = qHTS assay to identify small molecule antagonists of the farnesoid-X-receptor (FXR) signaling pathway - cell viability counter screen (AID 743221; active = well fitted cell-killing curve with a large enough effect in the repeat runs, not every such curve was filed as active; note: nearly all actives have a fitted effect of over 50% in size)
Method in brief: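 Cytotoxicity is taken from ATP luminescence (CellTiter-Glo, 30 min, room temperature) in FXR-bla HEK 293T cells previously incubated 16 h at 37 C with compound and chenodeoxycholic acid at 50 uM final.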

[7] = target: Vitamin D3 receptor (Homo sapiens) (UniProt P11473); experiment: qHTS assay to identify small molecule agonists of the vitamin D receptor (VDR) signaling pathway (AID 743222)
Method in brief: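 VDR-bla cells were seeded, left 4 h, treated with compounds in DMSO for 16 h, incubated 2 h at RT with B/G FRET substrate, and read for fluorescence.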

[8] = target: Vitamin D3 receptor (Homo sapiens) (UniProt P11473); experiment: qHTS assay to identify small molecule antagonists of the vitamin D receptor (VDR) signaling pathway (AID 743223; active = well fitted inhibition curve with a large enough effect in the signal ratio in the repeat runs, not every such curve was filed as active; the % refers to the signal ratio)
Method in brief: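 Quantitative HTS in VDR-bla reporter cells stimulated with 1alpha,25-dihydroxyvitamin D3, 3 nM final. Compound exposure 16 h, 37C, 5% CO2. Read-out: beta-lactamase FRET substrate fluorescence, 2 h RT.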

[9] = qHTS assay to identify small molecule agonists of the vitamin D receptor (VDR) signaling pathway - cell viability counter screen (AID 743224; active = well fitted curve in the direction sought with a large enough effect in the repeat runs; an effect the other way counts as inactive or inconclusive; note: series mostly up to about 63 µM; nearly all actives have a fitted effect of over 50% in size)
Method in brief: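 Here cell health was gauged by luminescent ATP detection (CellTiter-Glo, 30 min RT) in VDR-bla cells that had been incubated with test compounds for 16 h at 37C and 5% CO2.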

[10] = qHTS assay to identify small molecule antagonists of the vitamin D receptor (VDR) signaling pathway - cell viability counter screen (AID 743225; active = well fitted curve in the direction sought with a large enough effect in the repeat runs; an effect the other way counts as inactive or inconclusive; note: nearly all actives have a fitted effect of over 50% in size)
Method in brief: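 Same-well multiplex: following 16 h treatment of HEK 293T cells carrying a UAS-driven beta-lactamase reporter with compound and agonist (3 nM final), and a 2 h FRET substrate step, CellTiter-Glo was added and luminescence read after 30 min.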

[11] = qHTS assay to identify small molecule agonists of the NFkB signaling pathway (AID 1159509; active = well fitted curve in the direction sought with a large enough effect in the signal ratio in the repeat runs, not every such curve was filed as active; the % refers to the signal ratio; note: series mostly up to about 61 µM)
Method in brief: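 After overnight attachment, reporter cells received test compounds, DMSO or positive controls and were incubated 5 hr at 37 C. FRET substrate was then added for 1.5 hr at room temperature before dual-emission fluorescence reading.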

[12] = qHTS assay to identify small molecule agonists of the NFkB signaling pathway - cell viability counter screen (AID 1159515); note: series mostly up to about 61 µM; nearly all actives have a fitted effect of over 55% in size
Method in brief: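 5 hr compound treatment of NFkB-bla ME-180 cells (2,000/well, seeded overnight beforehand), followed by reporter substrate for 1.5 hr. CellTiter-Glo added afterward; luminescence after 30 min RT.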

[13] = qHTS assay to identify small molecule agonists of the endoplasmic reticulum stress response signaling pathway (AID 1159516; active = well fitted activation curve with a large enough effect in the signal ratio in the repeat runs, not every such curve was filed as active; the % refers to the signal ratio)
Method in brief: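 Reporter HeLa cells (ESRE-beta-lactamase) underwent 5 hr compound incubation at 37 C and 5% CO2 in quantitative HTS format. Detection followed 2 hr of FRET substrate loading at room temperature.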

[14] = qHTS assay to identify small molecule agonists of the endoplasmic reticulum stress response signaling pathway - cell viability counter screen (AID 1159517)
Method in brief: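 Counter-screen wells were identical to the reporter wells. Cells were plated at 1,500 per well and dosed for 5 hr, then read for luminescence 30 min after CellTiter-Glo addition.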

[15] = qHTS assay to identify small molecule antagonists of the retinoid-related orphan receptor gamma (ROR-gamma) signaling pathway - cell viability counter screen (AID 1159520; active = well fitted curve in the direction sought with a large enough effect in the repeat runs; an effect the other way counts as inactive or inconclusive; note: nearly all actives have a fitted effect of over 50% in size)
Method in brief: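 Tet-on ROR gamma CHO cells were given compounds for 2 hr, then doxycycline hyclate at 1 uM final, and incubated 16 hr at 37 C. Viability was measured as ATP content by CellTiter-Glo luminescence.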

[16] = target: Nuclear receptor ROR-gamma (Homo sapiens) (UniProt P51449); experiment: qHTS assay to identify small molecule antagonists of the retinoid-related orphan receptor gamma (ROR-gamma) signaling pathway (AID 1159521; active = well fitted curve in the direction sought with a large enough effect in the repeat runs; an effect the other way counts as inactive or inconclusive)
Method in brief: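 Inducible-expression reporter assay: doxycycline (1 uM final) switched on RORγ in CHO cells bearing a ROR response element-luciferase construct, with test compounds present from 2 h beforehand. Decreased luminescence after 16 h defined antagonist activity.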

[17] = qHTS assay to identify small molecule agonists of the AP-1 signaling pathway - cell viability counter screen (AID 1159525); note: nearly all actives have a fitted effect of over 55% in size
Method in brief: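 AP-1-bla ME-180 cells in Opti-MEM with 0.5% dialyzed FBS, compound exposure 5 h at 37 C in 15-point titration. Viability read in the same wells as ATP content by CellTiter-Glo luminescence, normalised to tetra-n-octylammonium bromide and DMSO controls.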

[18] = qHTS assay to identify small molecule agonists of the AP-1 signaling pathway (AID 1159526)
[19] = target: Retinoic acid receptor RXR-alpha (Homo sapiens) (UniProt P19793); experiment: qHTS assay to identify small molecule agonists of the RXR signaling pathway (AID 1159527); note: nearly all actives have a fitted effect of over 35% in size
Method in brief: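 Compounds in DMSO were added to RXR-alpha-UAS-bla HEK 293T cells kept in 2% charcoal-stripped serum, and incubated 16 hr at 37 C with 5% CO2. Reporter signal came from a 2 hr B/G FRET substrate step.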

[20] = target: Peroxisome proliferator-activated receptor delta (Homo sapiens) (UniProt Q03181); experiment: qHTS assay to identify small molecule antagonists of the peroxisome proliferator-activated receptor delta (PPARd) signaling pathway (AID 743215; active = well fitted inhibition curve with a large enough effect in the signal ratio in the repeat runs, not every such curve was filed as active; the % refers to the signal ratio;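 note: cells stimulated with agonist L165041 at 300 nM final during compound exposure; series mostly up to about 62 µM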)
Method in brief: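 With L165041 present at 300 nM final, compounds were incubated 17 h at 37 C on PPARd UAS-bla HEK293H cells. A FRET-based beta-lactamase substrate was then applied for 2 h at room temperature and fluorescence intensity recorded.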

Measured: Potency

Chain of Retinoic acid receptor RXR-alpha (Homo sapiens) (P19793 whole entry, looked up): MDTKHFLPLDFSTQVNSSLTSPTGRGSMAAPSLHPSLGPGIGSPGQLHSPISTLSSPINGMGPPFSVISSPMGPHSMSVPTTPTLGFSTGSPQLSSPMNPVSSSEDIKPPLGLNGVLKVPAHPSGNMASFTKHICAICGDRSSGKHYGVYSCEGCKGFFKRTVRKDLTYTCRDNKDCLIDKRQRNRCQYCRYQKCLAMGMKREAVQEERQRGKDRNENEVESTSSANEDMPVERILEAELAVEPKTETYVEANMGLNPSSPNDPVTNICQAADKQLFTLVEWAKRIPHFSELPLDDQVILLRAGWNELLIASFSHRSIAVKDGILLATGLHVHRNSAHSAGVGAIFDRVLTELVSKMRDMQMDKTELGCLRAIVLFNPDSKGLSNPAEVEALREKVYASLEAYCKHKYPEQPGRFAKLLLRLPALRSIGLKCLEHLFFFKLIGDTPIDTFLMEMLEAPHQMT
Chain of Vitamin D3 receptor (Homo sapiens) (P11473 whole entry, looked up): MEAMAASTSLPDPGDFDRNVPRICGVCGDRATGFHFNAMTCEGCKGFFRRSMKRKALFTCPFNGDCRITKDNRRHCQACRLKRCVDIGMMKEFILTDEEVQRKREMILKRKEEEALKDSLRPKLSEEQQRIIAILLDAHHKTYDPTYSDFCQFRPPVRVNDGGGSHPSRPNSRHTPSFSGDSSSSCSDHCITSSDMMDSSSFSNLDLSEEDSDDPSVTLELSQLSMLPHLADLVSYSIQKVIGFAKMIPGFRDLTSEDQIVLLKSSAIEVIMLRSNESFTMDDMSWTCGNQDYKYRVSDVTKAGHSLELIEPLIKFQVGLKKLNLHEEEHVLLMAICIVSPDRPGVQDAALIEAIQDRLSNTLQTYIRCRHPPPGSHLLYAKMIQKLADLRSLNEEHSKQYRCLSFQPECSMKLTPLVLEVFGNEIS
Chain of Bile acid receptor (Homo sapiens) (Q96RI1 whole entry, looked up): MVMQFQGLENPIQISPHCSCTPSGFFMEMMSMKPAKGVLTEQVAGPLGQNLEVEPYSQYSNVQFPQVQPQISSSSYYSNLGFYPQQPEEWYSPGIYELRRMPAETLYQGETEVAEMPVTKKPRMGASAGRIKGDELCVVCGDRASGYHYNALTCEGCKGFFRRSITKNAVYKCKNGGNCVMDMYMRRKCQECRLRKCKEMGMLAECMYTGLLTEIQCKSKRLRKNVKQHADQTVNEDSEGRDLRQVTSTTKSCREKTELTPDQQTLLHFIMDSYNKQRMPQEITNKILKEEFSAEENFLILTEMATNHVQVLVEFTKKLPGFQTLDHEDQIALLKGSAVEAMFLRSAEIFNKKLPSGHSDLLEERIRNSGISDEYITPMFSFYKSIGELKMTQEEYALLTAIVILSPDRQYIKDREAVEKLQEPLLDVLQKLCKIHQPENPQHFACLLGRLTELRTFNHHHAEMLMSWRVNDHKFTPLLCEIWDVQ
Chain of Peroxisome proliferator-activated receptor delta (Homo sapiens) (Q03181 whole entry, looked up): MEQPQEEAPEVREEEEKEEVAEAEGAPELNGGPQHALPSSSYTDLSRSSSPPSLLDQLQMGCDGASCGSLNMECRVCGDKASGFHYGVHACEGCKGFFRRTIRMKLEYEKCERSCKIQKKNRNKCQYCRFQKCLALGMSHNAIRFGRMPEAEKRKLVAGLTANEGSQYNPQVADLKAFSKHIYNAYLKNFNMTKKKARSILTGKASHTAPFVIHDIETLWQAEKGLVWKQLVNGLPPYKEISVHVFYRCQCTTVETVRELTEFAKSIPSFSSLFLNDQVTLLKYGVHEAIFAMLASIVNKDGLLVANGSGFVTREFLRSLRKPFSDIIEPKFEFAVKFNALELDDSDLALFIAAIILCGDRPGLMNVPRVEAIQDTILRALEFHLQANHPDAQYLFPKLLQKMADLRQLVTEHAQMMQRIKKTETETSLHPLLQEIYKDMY

ClC(Cl)(Cl)Cl
not listed: [20]
inactive: all other assays above

CC(C)(C)C(=O)C(Cl)Cl
not listed: [3] | [5] | [10]
inactive: all other assays above

C=C(Cl)CSC(=S)N(CC)CC
not listed: [20]
inactive: all other assays above

ClCC1CO1 (stereo not drawn)
not listed: [3] | [5]
inactive: all other assays above

C=C1CC[C@@]2(O)[C@H]3Cc4ccc(O)c5c4[C@@]2(CCN3CC2CC2)[C@H]1O5
not listed: [3] | [5]
inactive: all other assays above

CCOC(=O)N(C)N=O
not listed: [3] | [5]
inactive: all other assays above

OCC(Cl)CCl (stereo not drawn)
not listed: [3] | [5] | [10]
inactive: all other assays above

Cl/C=C/CCl
not listed: [3] | [5] | [10]
inactive: all other assays above

Source: PubChem BioAssay (Tox21)
